Laboratory results reported in PubChem BioAssay AID687001 (Broad Institute, 2013).
Potency and affinity values are given separately. Activity calls are given as the source filed them.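 The calls were made as follows: active = signal-lowering compounds whose fitted half-maximal concentration is at or below twice the top tested dose in every run; inconclusive = runs disagree, flat 30 to 70% inhibition, or poor curve fit; inactive = the rest.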

These molecules were tested against Protein S100-A4 (Homo sapiens) (UniProt P26447) (assay: human S100A4 peptide interaction inhibition curves – biochemical, fluorescence polarization, cherry-picked hits, dose response (AID 687001;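 also: 0% = DMSO neutral control wells and -100% = TFP positive control wells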)). Conditions: FP, S100A4/TAMRA-myosin IIA peptide binding; series mostly up to 11 µM.
Sequence of Protein S100-A4 (Homo sapiens) (P26447 whole entry, looked up): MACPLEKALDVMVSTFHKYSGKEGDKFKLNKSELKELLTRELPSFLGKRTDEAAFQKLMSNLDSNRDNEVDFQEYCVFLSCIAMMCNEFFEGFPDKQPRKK

How did the outcome turn out when `O=C(NCCc1ccncc1)Nc1ccc(F)cc1` was run?
The outcome was “inactive”.

For `Cc1ccc(/C=C2/SC(=O)N(CC(=O)N3CCOCC3)C2=O)s1`, which activity change, negative = inhibition is on record?
Its activity change, negative = inhibition is 7.53% [at 2.6 µM] (inactive).

`O=C(c1cccc(F)c1)N1CC[C@H]2[C@H](CO)Nc3ccc(-c4ccc(F)cc4)cc3[C@H]21` was tested. Which outcome did it give?
The outcome was “inactive”.

With `Cc1cccc(Nc2c3c(nc4ccccc24)CCC3)c1` as the molecule, how does the outcome read?
The outcome was “inactive”.
